About 4,000 (25%) of roughly 16,000 compounds were called active. About 26% were inconclusive and are not listed. A selection follows. Values without a mark were called inactive. The call rests on the fitted dose curve; in most records, active means well fitted curve in the direction sought with a large enough effect; inconclusive means small, poorly fitted or top-dose-only effect, or effect the other way; inactive means no such curve, though single readings can be large or run the other way.
On the % scale 0 is the no-effect control and ±100 the full control effect.

Cytochrome P450 2C9 (Homo sapiens), sequence (P11712 whole entry, looked up): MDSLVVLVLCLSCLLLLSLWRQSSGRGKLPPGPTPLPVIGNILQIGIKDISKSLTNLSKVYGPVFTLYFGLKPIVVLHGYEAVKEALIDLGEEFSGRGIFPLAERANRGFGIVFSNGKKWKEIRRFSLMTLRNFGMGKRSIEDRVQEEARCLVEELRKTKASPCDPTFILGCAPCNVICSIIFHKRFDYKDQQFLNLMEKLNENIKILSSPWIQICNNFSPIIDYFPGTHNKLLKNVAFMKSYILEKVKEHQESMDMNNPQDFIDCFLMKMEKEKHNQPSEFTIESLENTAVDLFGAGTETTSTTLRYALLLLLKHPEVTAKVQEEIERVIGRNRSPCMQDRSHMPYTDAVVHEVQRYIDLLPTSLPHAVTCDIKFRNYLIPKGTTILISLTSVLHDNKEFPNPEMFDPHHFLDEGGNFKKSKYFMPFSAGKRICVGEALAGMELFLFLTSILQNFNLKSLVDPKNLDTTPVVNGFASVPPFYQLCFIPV

The assay has as its target Cytochrome P450 2C9 (Homo sapiens) (UniProt P11712). Put plainly: Cytochrome panel assay with activity outcomes. The note with it: recombinant CYP, pro-luciferin dealkylation, luminescence, p450-cyp2c9; series mostly up to 57.1 µM; activity, negative = inhibition: at the top concentration.
Turning to `CN(C)C(=O)c1ccc(-c2cncnc2NCCc2cnc[nH]2)cc1`, the “activity, negative = inhibition” value is -10.2% [at 2.29 µM].
Still for that read-out and setting: in the case of `O=C1[C@H]2[C@H]3[C@H](O)[C@H](O)C/C(=N/OC[C@@H](O)COCc4ccco4)[C@H]3CC[C@@H]2C(=O)N1Cc1ccc2c(c1)OCO2` it was 12.6% [at 11.4 µM].
For orientation: AC50 means the concentration giving half of the maximal activity seen. For `O=C(NCC1CCCO1)c1nn2c(c1Cl)NC(c1ccc(F)cc1)CC2C(F)(F)F` (stereo not given), the half-maximal activity concentration (AC50) was 25.1 µM (active).
With `CNC(=O)c1sc(SC)cc1-c1ccc(Cl)cc1`, the AC50 is 5.62 µM (active).
On to `CCC(NC(=O)Nc1cc(OC)c(OC)c(OC)c1)(C(F)(F)F)C(F)(F)F`, for which the AC50 was 14.1 µM (active).
Same read-out and setting: in the case of `C=CCSc1nc2ccccc2n1C(=O)/C=C/c1cc(OC)c(OC)c(OC)c1` it was 7.94 µM (active).
On to `CCOc1ccc(NC(=S)N(Cc2ccc(Cl)cc2)Cc2ccco2)cc1`, for which the AC50 is 10 µM (active).
On the same count and under the same terms, in the case of `O=[N+]([O-])c1ccccc1N/N=C/c1c[nH]c2ccccc12` it was 7.94 µM (active).
On to `CCNc1ncc2nc(-c3cc(F)cc(F)c3)c(=O)n(CCOC)c2n1`, for which the “activity, negative = inhibition” value is -10.3%.
Consider `COc1ccc2[nH]cc(CCNc3ncnc4ccc(-c5ccccc5C#N)cc34)c2c1`, for which the half-maximal activity concentration (AC50) was 0.316 µM (active).
With `CC1(C)CC(=O)C/C(=N/NC(=O)CCCOc2ccc(Cl)cc2Cl)C1`, the “activity, negative = inhibition” value was 17.7%.
As to `CCOc1ccc(-n2ccnc2SCC(=O)Nc2nnc(CC)s2)cc1`, the AC50 is 12.6 µM (active).
With `Cc1nc2ncnn2c(C)c1CCC(=O)N1CCN(C(=O)c2ccco2)CC1`, the “activity, negative = inhibition” value is -6.62%.
As for `C[C@@](N)(C(=O)O)c1ccc(S(=O)(=O)O)cc1`, the “activity, negative = inhibition” value was -20%.
As for `CN1CCN(c2ncc3ncc(=O)n(CCc4ccccc4)c3n2)CC1`, the “activity, negative = inhibition” value was -24.4%.
Take `Nc1ncnc2c1ncn2C[C@@H](O)C(=O)O`: the “activity, negative = inhibition” value was -0.945% [at 11.4 µM].
As for `CC(=O)OC[C@@H]1O[C@@H](O/N=C2/C[C@@H](O)[C@@H](O)[C@@H]3[C@@H]4C(=O)N([C@@H](C)c5ccccc5)C(=O)[C@H]4CC[C@@H]23)[C@H](OC(C)=O)[C@H](OC(C)=O)[C@@H]1OC(C)=O`, the activity, negative = inhibition is 16.3% [at 11.4 µM].
On the same count and under the same terms, to `COc1cccc(-c2ccc3ncnc(NC4CCNCC4)c3c2)c1` belongs 19.4% [at 2.29 µM].
Consider `O=C(c1ccccc1)c1c[nH]c(C(=O)NCCCN2CCOCC2)c1`, for which the “activity, negative = inhibition” value is 16.5%.
Same read-out and setting: to `O=C(c1ccco1)N1CCC2(CC1)CN(c1ccccn1)C2` belongs 2.21%.
Regarding `CC(C)/C(=N/[N+](C)(C)C)c1ccccc1`, the activity, negative = inhibition was 9.65% [at 11.4 µM].
Same read-out and setting: to `Nc1ccc(S(=O)(=O)Nc2ccc(Cl)nn2)cc1` belongs 15.8% [at 25.6 µM]; to `CC12CS(=O)(=O)CC1SC(=S)N2c1ccccn1` (stereo not given), -20.9%.
As for `CCOc1ccc(CCNC(=O)CCCN2C(=O)c3ccccc3C2=O)cc1OCC`, the AC50 is 15.8 µM (active).
For the compound `Cc1cnc(CNc2ncnc3ccc(-c4ccc(N(C)C)cc4)cc23)cn1`, the activity, negative = inhibition was -3.84% [at 2.29 µM].
On the same count and under the same terms, in the case of `CC(=O)OC[C@@H]1O[C@H](C/C=N\OCC[C@H]2C=C[C@H](OC(C)=O)[C@@H](COC(C)=O)O2)C=C[C@@H]1OC(C)=O` it was 19.9% [at 11.4 µM].
As for `Oc1c(Br)cc(CN(Cc2cc(Br)c(O)c(Br)c2)C2CCCCC2)cc1Br`, the AC50 is 2.51 µM (active).
In the case of `N#CC(CC(=O)O)=C(c1ccccc1)c1ccccc1`, the activity, negative = inhibition was -16.4% [at 11.4 µM].
Same read-out and setting: to `O=C(CCCN1CCC(O)(c2cccc(C(F)(F)F)c2)CC1)c1ccc(F)cc1` belongs 19.7%.
With `O=C(COc1ccc(Cl)cc1)NCCC1=CCCCC1`, the AC50 is 3.98 µM (active).
Regarding `OC[C@H](S)CS`, the activity, negative = inhibition was -14.4% [at 11.4 µM].
On the same count and under the same terms, to `CNS(=O)(=O)c1ccccc1C(=N)c1ccccc1` belongs 9.68% [at 11.4 µM].
For `c1ccc(CNc2ncnc3ccc(-c4cccnc4)cc23)cc1`, the activity, negative = inhibition is 8.31% [at 2.29 µM].
On the same count and under the same terms, to `COC(=O)c1ccc(Oc2coc3cc(OCc4cnn(-c5ccccc5)c4)ccc3c2=O)cc1` belongs 28.5%.
Turning to `O=S(=O)(N/N=C/c1ccc2c(c1)OCCO2)c1ccc(Cl)cc1`, the AC50 is 1.41 µM (active).
With `COc1ccc(N2CCN(C(=N)/C(C(C)=O)=C(\C)O)CC2)cc1`, the “activity, negative = inhibition” value was -13.8%.
As to `CCC(C)OC(=O)C1=C(C)NC(=O)CC1c1ccccc1OC` (stereo not given), the AC50 was 7.08 µM (active).
With `N#CC(c1ccc(Cl)cc1)(c1ncc(C(F)(F)F)cc1Cl)N1CCOCC1` (stereo not given), the AC50 is 10 µM (active).
With `NCCNc1ncnc2ccc(Cl)cc12`, the activity, negative = inhibition was 6.44% [at 11.4 µM].
Regarding `CCOc1cccc(OCCCNCCCOC)c1`, the “activity, negative = inhibition” value is -2.75%.
The same measure, in the same setting: in the case of `OC[C@@H]1O[C@@H](n2cnc3c(NC4CCCC4)ncnc32)[C@@H](O)[C@H]1O` it was 12.1%.
Turning to `Cc1ccc(-c2nc3ccccc3o2)cc1NC(=O)Cc1cccs1`, the “activity, negative = inhibition” value is -19.9%.
`CC1=NN(c2ccccc2)C(=O)C1C(=O)c1ccc(Cl)cc1` (stereo not given): the AC50 is 0.562 µM (active).
With `O=C(c1cc(C(F)(F)F)cc(C(F)(F)F)c1)N1CCC2(CC1)CN(c1ccncc1)C2`, the AC50 was 3.98 µM (active).
Turning to `COC(=O)[C@@]1(Cc2ccccc2)[C@H]2c3cc(C(=O)N4CCCC4)n(Cc4ccc(C)o4)c3C[C@H]2CN1C(=O)c1ccccc1`, the AC50 was 1 µM (active).
`NC(=O)CNCCC(c1ccccc1)c1ccccc1`: the “activity, negative = inhibition” value is 14.6%.
On the same count and under the same terms, in the case of `CC1=NN(C(=O)c2ccncc2)C(=O)[C@@H]1N=Nc1ccc2ccccc2c1` it was -11.2% [at 11.4 µM].
On to `COC(=O)C1(Cc2ccccc2)C=C2C(=C(C)C(=O)C2C)CN1` (stereo not given), for which the “activity, negative = inhibition” value is -21.6%.
Turning to `CC(SCc1cn2cc(Cl)ccc2n1)C(=O)O` (stereo not given), the “activity, negative = inhibition” value is -37.7%.
As for `O=C(c1ccccc1)c1ccc2n1CC[C@H]2C(=O)O`, the AC50 result is “inactive”.
`CCCCC#Cc1nc(NC)c2ncn([C@@H]3O[C@@H](CO)[C@H](O)[C@H]3O)c2n1`: the AC50 is 0.631 µM (active).
As to `CC(=O)c1cccc(NC(=O)/C(=C\c2ccco2)NC(=O)c2cccs2)c1`, the AC50 was 8.91 µM (active).
Still for that read-out and setting: to `COCCn1c(=O)c(-c2ccc(Cl)cc2)nc2cnc(Oc3ccccc3)nc21` belongs 7.94 µM (active).
Take `O=C(CSc1c[nH]c2ccccc12)N1CCOCC1`: the “activity, negative = inhibition” value was 14.4%.
With `CC1(C)C(=O)C(c2ccccc2)=C2CN3C(=O)N(CCc4ccccc4)C(=O)C3(Cc3ccc(C(F)(F)F)cc3)C=C21` (stereo not given), the “activity, negative = inhibition” value was -3.37%.
